Results from PubChem BioAssay (NCI).
Compounds without any hit were thinned out: in the full panel of roughly 79,000, 15% have a hit. Unmarked numbers belong to inactive results. The source made the active and inactive calls. No stated cut-off is given here; in the data, active means growth inhibition above about 70%; inactive means the rest.

How the values were obtained:
[1] = NCI Yeast Anticancer Drug Screen. Data for the rad50 strain (AID 155);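 further: 0% = growth of vehicle-only cultures of the same strain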; details: S. cerevisiae rad50 strain growth inhibition, stronger effect = higher value
How it was run: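 Inhibition values express reduced yeast growth in compound-treated cultures relative to vehicle-treated controls.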

[2] = NCI Yeast Anticancer Drug Screen. Data for the mec2-1 strain (AID 157); details: S. cerevisiae mec2-1 strain, stronger effect = higher value
How it was run: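 Yeast mec2-1 mutant treated with compound. Readout: growth inhibition vs vehicle controls.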

[3] = NCI Yeast Anticancer Drug Screen. Data for the sgs1 mgt1 strain (AID 161);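 further: 0% = growth of cultures given vehicle only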; details: S. cerevisiae sgs1 mgt1 strain, stronger effect = higher value
How it was run: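 Genetically altered yeast, compound exposure, growth inhibition relative to vehicle.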

[4] = NCI Yeast Anticancer Drug Screen. Data for the cln2 rad14 strain (AID 165);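 further: 0% = growth equal to vehicle treated cultures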; details: S. cerevisiae cln2 rad14 strain, stronger effect = higher value
How it was run: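 cln2 rad14 yeast strain; compound exposure; growth inhibition read vs vehicle controls.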

[5] = NCI Yeast Anticancer Drug Screen. Data for the bub3 strain (AID 167); details: S. cerevisiae bub3 mutant strain, stronger effect = higher value
How it was run: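 Steps: expose the mutant yeast strain to compound; grow alongside vehicle-treated cultures; measure growth; express inhibition against the vehicle cultures.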

[6] = NCI Yeast Anticancer Drug Screen. Data for the mlh1 rad18 strain (AID 175); details: S. cerevisiae mlh1 rad18 strain growth inhibition, stronger effect = higher value
How it was run: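 Yeast w/ defined DNA-repair lesions; compound exposure; growth vs vehicle controls → % inhibition.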

[7] = at 5.0 µM (retest, dose inferred, filed as 0.5)
[8] = at 50.0 µM (retest, dose inferred, filed as 5.0)

## Cc1ccc(-n2cc(-c3ccc(Cl)cc3)c3c(N)ncnc32)cc1
[1]; [7]
  growth inhibition: 37%
[1]; [8]
  growth inhibition: 95% (active)
[1]; at 50.0 µM
  growth inhibition: 97.1% (active)
[2]; [7]
  growth inhibition: 15%
[2]; [8]
  growth inhibition: 97% (active)
[2]; at 50.0 µM
  growth inhibition: 94.8% (active)
[3]; [7]
  growth inhibition: 60%
[3]; [8]
  growth inhibition: 94% (active)
[3]; at 50.0 µM
  growth inhibition: 98.3% (active)
[4]; [7]
  growth inhibition: -3%
[4]; [8]
  growth inhibition: 96% (active)
[4]; at 50.0 µM
  growth inhibition: 88.3% (active)
[5]; [7]
  growth inhibition: 14%
[5]; [8]
  growth inhibition: 97% (active)
[5]; at 50.0 µM
  growth inhibition: 92% (active)
[6]; [7]
  growth inhibition: 30%
[6]; [8]
  growth inhibition: 95% (active)
[6]; at 50.0 µM
  growth inhibition: 96.8% (active)

## CC(=O)C1C(S)CC2C3CC=C4CC(O)CCC4(C)C3CCC21C (configuration not stated)
[1]; [7]
  growth inhibition: 1%
[1]; [8]
  growth inhibition: 98% (active)
[1]; at 50.0 µM
  growth inhibition: 98.8% (active)
[2]; [7]
  growth inhibition: 7%
[2]; [8]
  growth inhibition: 98% (active)
[2]; at 50.0 µM
  growth inhibition: 98.5% (active)
[3]; [7]
  growth inhibition: -8%
[3]; [8]
  growth inhibition: 98% (active)
[3]; at 50.0 µM
  growth inhibition: 98.7% (active)
[4]; [7]
  growth inhibition: -7%
[4]; [8]
  growth inhibition: 98% (active)
[4]; at 50.0 µM
  growth inhibition: 98% (active)
[5]; [7]
  growth inhibition: 8%
[5]; [8]
  growth inhibition: 98% (active)
[5]; at 50.0 µM
  growth inhibition: 50.9%
[6]; [7]
  growth inhibition: 0%
[6]; [8]
  growth inhibition: 98% (active)
[6]; at 50.0 µM
  growth inhibition: 98.8% (active)

## O=C1NC(=O)N(c2ccc(Cl)c(Cl)c2)C1=O
[1]; [7]
  growth inhibition: -1%
[1]; [8]
  growth inhibition: 8%
[1]; at 50.0 µM
  growth inhibition: 71.2% (active)
[2]; [7]
  growth inhibition: 1%
[2]; [8]
  growth inhibition: 8%
[2]; at 50.0 µM
  growth inhibition: 36.5%
[3]; [7]
  growth inhibition: 0%
[3]; [8]
  growth inhibition: 7%
[3]; at 50.0 µM
  growth inhibition: 41.5%
[4]; [7]
  growth inhibition: -4%
[4]; [8]
  growth inhibition: 5%
[4]; at 50.0 µM
  growth inhibition: 24.8%
[5]; [7]
  growth inhibition: -5%
[5]; [8]
  growth inhibition: -1%
[5]; at 50.0 µM
  growth inhibition: 44.5%
[6]; [7]
  growth inhibition: -4%
[6]; [8]
  growth inhibition: 4%
[6]; at 50.0 µM
  growth inhibition: 27.9%

## COc1ccc2c(c1)C(=O)C(Br)CC2 (configuration not stated)
[1]; [7]
  growth inhibition: 16%
[1]; [8]
  growth inhibition: 98% (active)
[1]; at 50.0 µM
  growth inhibition: 25.4%
[2]; [7]
  growth inhibition: 12%
[2]; [8]
  growth inhibition: 99% (active)
[2]; at 50.0 µM
  growth inhibition: 66.6%
[3]; [7]
  growth inhibition: 2%
[3]; [8]
  growth inhibition: 55%
[3]; at 50.0 µM
  growth inhibition: 71.2% (active)
[4]; [7]
  growth inhibition: 26%
[4]; [8]
  growth inhibition: 92% (active)
[4]; at 50.0 µM
  growth inhibition: 32%
[5]; [7]
  growth inhibition: 32%
[5]; [8]
  growth inhibition: 99% (active)
[5]; at 50.0 µM
  growth inhibition: 70%
[6]; [7]
  growth inhibition: 13%
[6]; [8]
  growth inhibition: 99% (active)
[6]; at 50.0 µM
  growth inhibition: 65.8%

## COC/C(Br)=C\SC#N (tested in a mixture with another compound)
[1]; [7]
  growth inhibition: 0%
[1]; [8]
  growth inhibition: 34%
[1]; at 50.0 µM
  growth inhibition: 98.8% (active)
[2]; [7]
  growth inhibition: -14%
[2]; [8]
  growth inhibition: 23%
[2]; at 50.0 µM
  growth inhibition: 98.7% (active)
[3]; [7]
  growth inhibition: -2%
[3]; [8]
  growth inhibition: 40%
[3]; at 50.0 µM
  growth inhibition: 98.9% (active)
[4]; [7]
  growth inhibition: -5%
[4]; [8]
  growth inhibition: 61%
[4]; at 50.0 µM
  growth inhibition: 97.7% (active)
[5]; [7]
  growth inhibition: -6%
[5]; [8]
  growth inhibition: 53%
[5]; at 50.0 µM
  growth inhibition: 98.2% (active)
[6]; [7]
  growth inhibition: 16%
[6]; [8]
  growth inhibition: 38%
[6]; at 50.0 µM
  growth inhibition: 98.2% (active)

## CCCCCCCCSCc1ccc(N)cc1
[1]; [7]
  growth inhibition: 23%
[1]; [8]
  growth inhibition: 97% (active)
[1]; at 50.0 µM
  growth inhibition: 89.7% (active)
[2]; [7]
  growth inhibition: 12%
[2]; [8]
  growth inhibition: 98% (active)
[2]; at 50.0 µM
  growth inhibition: 91.4% (active)
[3]; [7]
  growth inhibition: 37%
[3]; [8]
  growth inhibition: 98% (active)
[3]; at 50.0 µM
  growth inhibition: 90.5% (active)
[4]; [7]
  growth inhibition: 39%
[4]; [8]
  growth inhibition: 98% (active)
[4]; at 50.0 µM
  growth inhibition: 89.5% (active)
[5]; [7]
  growth inhibition: 51%
[5]; [8]
  growth inhibition: 98% (active)
[5]; at 50.0 µM
  growth inhibition: 89% (active)
[6]; [7]
  growth inhibition: 20%
[6]; [8]
  growth inhibition: 97% (active)
[6]; at 50.0 µM
  growth inhibition: 89.6% (active)

## NNc1cc([N+](=O)[O-])ccc1Cl
[1]; [7]
  growth inhibition: 5%
[1]; [8]
  growth inhibition: 93% (active)
[1]; at 50.0 µM
  growth inhibition: 88.5% (active)
[2]; [7]
  growth inhibition: 6%
[2]; [8]
  growth inhibition: 68%
[2]; at 50.0 µM
  growth inhibition: 91.2% (active)
[3]; [7]
  growth inhibition: -8%
[3]; [8]
  growth inhibition: 84% (active)
[3]; at 50.0 µM
  growth inhibition: 90.8% (active)
[4]; [7]
  growth inhibition: 4%
[4]; [8]
  growth inhibition: 38%
[4]; at 50.0 µM
  growth inhibition: 68%
[5]; [7]
  growth inhibition: 24%
[5]; [8]
  growth inhibition: 94% (active)
[5]; at 50.0 µM
  growth inhibition: 95.1% (active)
[6]; [7]
  growth inhibition: -20%
[6]; [8]
  growth inhibition: 95% (active)
[6]; at 50.0 µM
  growth inhibition: 98.5% (active)

## O=C(C[n+]1ccc2ccccc2c1)c1ccc(-c2ccccc2)cc1
[1]; [7]
  growth inhibition: -5%
[1]; [8]
  growth inhibition: 97% (active)
[1]; at 50.0 µM
  growth inhibition: 98.2% (active)
[2]; [7]
  growth inhibition: -2%
[2]; [8]
  growth inhibition: 98% (active)
[2]; at 50.0 µM
  growth inhibition: 97.8% (active)
[3]; [7]
  growth inhibition: -3%
[3]; [8]
  growth inhibition: 97% (active)
[3]; at 50.0 µM
  growth inhibition: 98% (active)
[4]; [7]
  growth inhibition: -4%
[4]; [8]
  growth inhibition: 96% (active)
[4]; at 50.0 µM
  growth inhibition: 96.8% (active)
[5]; [7]
  growth inhibition: -5%
[5]; [8]
  growth inhibition: 98% (active)
[5]; at 50.0 µM
  growth inhibition: 98.5% (active)
[6]; [7]
  growth inhibition: -7%
[6]; [8]
  growth inhibition: 98% (active)
[6]; at 50.0 µM
  growth inhibition: 97.8% (active)

## CCN(CC)CCCC(Nc1c2ccc(Cl)cc2nc2ccc(OC)cc12)c1cccs1 (configuration not stated)
[1]; [7]
  growth inhibition: 91% (active)
[1]; [8]
  growth inhibition: 74% (active)
[1]; at 50.0 µM
  growth inhibition: 81.5% (active)
[2]; [7]
  growth inhibition: 91% (active)
[2]; [8]
  growth inhibition: 72% (active)
[2]; at 50.0 µM
  growth inhibition: 35.2%
[3]; [7]
  growth inhibition: 92% (active)
[3]; [8]
  growth inhibition: 75% (active)
[3]; at 50.0 µM
  growth inhibition: 65.9%
[4]; [7]
  growth inhibition: 87% (active)
[4]; [8]
  growth inhibition: 62%
[4]; at 50.0 µM
  growth inhibition: 74.8% (active)
[5]; [7]
  growth inhibition: 90% (active)
[5]; [8]
  growth inhibition: 68%
[5]; at 50.0 µM
  growth inhibition: 68.9%
[6]; [7]
  growth inhibition: 91% (active)
[6]; [8]
  growth inhibition: 72% (active)
[6]; at 50.0 µM
  growth inhibition: 62.5%
